{"source": "PubChem BioAssay AID949", "about": "(Emory University Molecular Libraries Screening Center, 2007)", "assay": "SDO1-depleted yeast growth rescue, concentration-response, diseases of bone marrow failure, JHY4D, OD600 (AID 949);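 for OD recovery: gain in OD600 from 0 h to 30 h averaged across all seven doses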", "settings": "S. cerevisiae JHY4D (SDO1-depleted) growth rescue, OD600, 30 h, efflux-deficient strain, SNQ2 and PDR5 mutated; OD recovery: stronger effect = higher value; dose-response slope: measured here: 30 h OD slope vs dose", "note": "The other results are listed elsewhere or left out. Activity calls are given as the source filed them.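 Rule for the calls: active = yeast growth recovered at 30 hours, either rising with dose fitted slope above 0.001 or with average optical density gain above 0.07 (some results past the limit were not filed as active); inactive = growth falling with dose or no effect.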", "data": [{"smiles": "COc1ccc(CNC(=O)c2c(C)cc(=O)oc2C)cc1OC", "values": [{"measurement": "OD recovery", "result": "0.0773 (active)"}, {"measurement": "dose-response slope", "result": 0.000182}]}, {"smiles": "CN(C)c1ccc(Nc2c3c4c(cccc4n(C)c2=O)C(=O)c2ccccc2-3)cc1", "values": [{"measurement": "OD recovery", "result": "0.0269 (inactive)"}, {"measurement": "dose-response slope", "result": -0.000458}]}, {"smiles": "COc1cc(OC)nc(S(C)(=O)=O)n1", "values": [{"measurement": "OD recovery", "result": "0.0647 (inactive)"}, {"measurement": "dose-response slope", "result": 0.000101}]}, {"smiles": "COc1ccc(OCC(=O)NNC(=O)c2ccc(-c3ccccc3)cc2)cc1", "values": [{"measurement": "OD recovery", "result": "0.0649 (inactive)"}, {"measurement": "dose-response slope", "result": -0.000252}]}, {"smiles": "CS(=O)(=O)Nc1ccc(C(=O)N2CCCC2)cc1", "values": [{"measurement": "OD recovery", "result": "0.0956 (active)"}, {"measurement": "dose-response slope", "result": 0.000226}]}, {"smiles": "COc1cccc(-c2nnc(NC(=O)c3ccc(S(=O)(=O)N(CC(C)C)CC(C)C)cc3)o2)c1", "values": [{"measurement": "OD recovery", "result": "0.0821 (active)"}, {"measurement": "dose-response slope", "result": -0.000585}]}, {"smiles": "CCOc1cccc2c1OC1(CCCCC1)N1N=C(c3cccnc3)CC21", "note": "(configuration not stated)", "values": [{"measurement": "OD recovery", "result": "0.0606 (inactive)"}, {"measurement": "dose-response slope", "result": -0.000222}]}, {"smiles": "Cc1[nH]c2ccccc2c1C(=O)CSCC(=O)O", "values": [{"measurement": "OD recovery", "result": "0.11 (active)"}, {"measurement": "dose-response slope", "result": -0.000672}]}, {"smiles": "O=C(CSc1nc(-c2ccco2)cc(C(F)(F)F)n1)NCc1cccs1", "values": [{"measurement": "OD recovery", "result": "0.072 (active)"}, {"measurement": "dose-response slope", "result": 0.00107}]}, {"smiles": "CC(=O)Nc1ccc(S(=O)(=O)NCCc2ccccc2)cc1", "values": [{"measurement": "OD recovery", "result": "0.0591 (inactive)"}, {"measurement": "dose-response slope", "result": 0.00092}]}, {"smiles": "O=C(COC(=O)/C=C/c1cccc(Cl)c1)NCCc1ccccc1", "values": [{"measurement": "OD recovery", "result": "0.091 (active)"}, {"measurement": "dose-response slope", "result": -0.000894}]}, {"smiles": "COc1ccc(-c2nnco2)cc1OC", "values": [{"measurement": "OD recovery", "result": "0.0477 (inactive)"}, {"measurement": "dose-response slope", "result": 0.000454}]}, {"smiles": "Cc1oc2nc(SCC(=O)NCc3cccnc3)nc(N)c2c1C", "values": [{"measurement": "OD recovery", "result": "0.0937 (active)"}, {"measurement": "dose-response slope", "result": 0.000887}]}, {"smiles": "COc1ccc(/C(C)=N/NC(=O)CCC(=O)Nc2ccc(Cl)cc2Cl)c(OC)c1", "values": [{"measurement": "OD recovery", "result": "0.11 (active)"}, {"measurement": "dose-response slope", "result": 0.000741}]}, {"smiles": "CC(C)OC(=O)c1c(NC(=O)c2ccco2)sc2c1CCCC2", "values": [{"measurement": "OD recovery", "result": "0.0368 (inactive)"}, {"measurement": "dose-response slope", "result": 0.000949}]}, {"smiles": "O=S(=O)(/N=C(/Nc1ccccn1)c1ccccc1)c1ccc(Cl)cc1", "values": [{"measurement": "OD recovery", "result": "0.0469 (inactive)"}, {"measurement": "dose-response slope", "result": 0.000638}]}]}
